Reference: PubChem BioAssay AID1159580 (chemical genetic matrix, 2015)
The campaign covered roughly 5,500 compounds. About 2,000 (36%) were called active. Roughly 18% stayed inconclusive and do not appear here. No stated cut-off is given here; in the data, active means normalized growth mostly below about 0.91 (no sharp cut-off); inconclusive means no clear call, values can overlap the other calls; inactive means mostly above about 0.92. This is one part of the list.

Experiment: chemical genetic growth profiling, strain panel (AID 1159580);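 further: tested at 20 µM; growth read once vehicle control cultures reached saturation at 30 °C; 1 = growth at the plate median or of vehicle wells; lower values mean less growth of the strain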
Details: S. cerevisiae deletion strains, growth OD

Measured: normalized growth

C=C1CCC2[C@](C)(CO)[C@H](O)CC[C@@]2(C)[C@@H]1C/C=C1/C(=O)OC[C@H]1O (some centres undefined)
inactive: locus YAL013W, strain DEP1, active compounds read low 1.01 | locus YAL021C, strain ccr4, active compounds read low 0.993 | locus YAL026C, strain drs2, active compounds read low 0.992 | locus YAL030W, strain snc1, active compounds read low 0.996 | locus YBL061C, strain skt5, active compounds read low 1 | locus YBR009C, strain hhf1, active compounds read low 1.02 | locus YBR021W, strain FUR4, active compounds read low 1 | locus YBR023C, strain chs3, active compounds read low 0.999 | locus YBR171W, strain sec66, active compounds read low 0.978 | locus YBR229C, strain ROT2, active compounds read low 1.01 | locus YBR231C, strain swc5, active compounds read low 0.996 | locus YBR279W, strain paf1, active compounds read low 1 | locus YCL011C, strain gbp2, active compounds read low 0.985 | locus YCL016C, strain dcc1, active compounds read low 0.998 | locus YCL029C, strain bik1, active compounds read low 1.03 | locus YCL069W, strain vba3, active compounds read low 1.01 | locus YCR088W, strain abp1, active compounds read low 1 | locus YDL005C, strain med2, active compounds read low 0.961 | locus YDL035C, strain GPR1, active compounds read low 1.02 | locus YDL040C, strain nat1, active compounds read low 0.995 | locus YDL074C, strain BRE1, active compounds read low 1.06 | locus YDL101C, strain DUN1, active compounds read low 1.02 | locus YDL185W, strain tfp1, active compounds read low 1.03 | locus YDL192W, strain arf1, active compounds read low 1.02 | locus YDR001C, strain nth1, active compounds read low 0.988 | locus YDR069C, strain doa4, active compounds read low 0.992 | locus YDR101C, strain arx1, active compounds read low 1.01 | locus YDR137W, strain rgp1, active compounds read low 0.995 | locus YDR159W, strain sac3, active compounds read low 1.04 | locus YDR162C, strain NBP2, active compounds read low 1.04 | locus YDR195W, strain ref2 0.949 | locus YDR297W, strain sur2, active compounds read low 1 | locus YDR318W, strain mcm21, active compounds read low 1.05 | locus YDR334W, strain swr1, active compounds read low 0.987 | locus YDR335W, strain msn5, active compounds read low 0.986 | locus YDR388W, active compounds read low 1.01 | locus YDR392W, strain spt3, active compounds read low 0.998 | locus YDR502C, strain sam2, active compounds read low 1.05 | locus YEL003W, strain gim4, active compounds read low 0.995 | locus YEL037C, strain rad23, active compounds read low 0.999 | locus YEL061C, strain CIN8 (second series), active compounds read low 0.99 | locus YEL061C, strain CIN8, active compounds read low 1.01 | locus YER015W, strain faa2, active compounds read low 0.994 | locus YER016W, strain bim1, active compounds read low 0.978 | locus YER110C, active compounds read low 1.02 | locus YER111C, strain swi4, active compounds read low 0.988 | locus YER155C, strain BEM2 (second series), active compounds read low 0.995 | locus YER155C, strain BEM2, active compounds read low 1.02 | locus YER167W, strain BCK2, active compounds read low 1.01 | locus YFR010W, strain ubp6, active compounds read low 1.02 | locus YGL078C, strain dbp3, active compounds read low 1.03 | locus YGL086W, strain mad1, active compounds read low 1.01 | locus YGL167C, strain pmr1, active compounds read low 0.992 | locus YGL173C, strain kem1, active compounds read low 1.01 | locus YGL227W, strain vid30, active compounds read low 0.991 | locus YGL240W, strain doc1, active compounds read low 0.999 | locus YGL248W, strain PDE1, active compounds read low 1.03 | locus YGL253W, strain hxk2, active compounds read low 0.971 | locus YGR078C, strain PAC10, active compounds read low 1.03 | locus YGR135W, strain pre9, active compounds read low 1.05 | locus YGR252W, strain gcn5, active compounds read low 1.01 | locus YHR013C, strain ard1, active compounds read low 0.983 | locus YHR027C, strain rpn1, active compounds read low 0.976 | locus YHR079C, strain IRE1 (second series), active compounds read low 1.03 | locus YHR094C, strain hxt1, active compounds read low 1.02 | locus YHR129C, strain ARP1, active compounds read low 1.01 | locus YHR142W, strain chs7, active compounds read low 0.976 | locus YHR200W, strain rpn10, active compounds read low 1.03 | locus YIL066C, strain RNR3, active compounds read low 1.02 | locus YIL073C, strain SPO22, active compounds read low 1.11 | locus YIL125W, strain kgd1, active compounds read low 1.03 | locus YIR030C, strain dcg1, active compounds read low 1.03 | locus YJL092W, strain hpr5, active compounds read low 0.985 | locus YJL095W, strain BCK1 (second series), active compounds read low 0.982 | locus YJL095W, strain BCK1, active compounds read low 1.05 | locus YJL115W, strain asf1, active compounds read low 0.955 | locus YJL129C, strain trk1, active compounds read low 0.982 | locus YJL134W, strain LCB3, active compounds read low 1.01 | locus YJL154C, strain vps35, active compounds read low 0.984 | locus YJL164C, strain tpk1, active compounds read low 1.01 | locus YJL166W, strain qcr8, active compounds read low 0.987 | locus YJL168C, strain set2, active compounds read low 1.02 | locus YJL187C, strain SWE1 (second series), active compounds read low 1.02 | locus YJL187C, strain SWE1, active compounds read low 0.996 | locus YJR043C, strain POL32, active compounds read low 1.02 | locus YKL009W, strain mrt4, active compounds read low 1.02 | locus YKL068W, active compounds read low 1.02 | locus YKL085W, strain MDH1 (second series), active compounds read low 1.03 | locus YKL085W, strain MDH1, active compounds read low 1.03 | locus YKL160W, strain elf1, active compounds read low 0.995 | locus YKL190W, strain CNB1, active compounds read low 1.01 | locus YKR001C, strain vps1, active compounds read low 1.07 | locus YKR026C, strain gcn3, active compounds read low 0.999 | locus YKR091W, strain srl3, active compounds read low 0.979 | locus YLL001W, strain dnm1, active compounds read low 1.01 | locus YLL026W, active compounds read low 0.993 | locus YLL041C, strain sdh2, active compounds read low 1.02 | locus YLR027C, strain aat2, active compounds read low 1 | locus YLR039C, strain RIC1, active compounds read low 1.09 | locus YLR058C, strain SHM2, active compounds read low 1.04 | locus YLR102C, strain apc9, active compounds read low 1.02 | locus YLR221C, strain rsa3, active compounds read low 1.04 | locus YLR258W, strain gsy2, active compounds read low 1.01 | locus YLR262C, strain YPT6 (second series), active compounds read low 0.975 | locus YLR268W, strain sec22, active compounds read low 1.04 | locus YLR320W, strain mms22, active compounds read low 1.04 | locus YLR330W, strain CHS5, active compounds read low 1.02 | locus YLR342W, strain FKS1, active compounds read low 1.02 | locus YLR357W, strain rsc2, active compounds read low 0.979 | locus YLR370C, strain arc18, active compounds read low 0.972 | locus YLR371W, strain rom2, active compounds read low 1.02 | locus YLR384C, strain iki3, active compounds read low 0.993 | locus YLR418C, strain cdc73, active compounds read low 1.07 | locus YML016C, strain PPZ1, active compounds read low 1.01 | locus YML032C, strain rad52, active compounds read low 1.03 | locus YML120C, strain ndi1, active compounds read low 1 | locus YML124C, strain tub3, active compounds read low 1.03 | locus YMR058W, strain fet3, active compounds read low 0.977 | locus YMR078C, strain ctf18, active compounds read low 1.03 | locus YMR125W, strain sto1, active compounds read low 0.98 | locus YMR129W, active compounds read low 0.98 | locus YMR205C, strain PFK2, active compounds read low 0.995 | locus YMR223W, strain ubp8, active compounds read low 1.03 | locus YMR231W, strain pep5, active compounds read low 0.997 | locus YMR307W, strain GAS1, active compounds read low 0.967 | locus YNL067W, strain RPL9B, active compounds read low 1.02 | locus YNL071W, strain lat1, active compounds read low 1 | locus YNL209W, strain ssb2, active compounds read low 0.987 | locus YNL233W, strain BNI4, active compounds read low 1.02 | locus YNL248C, strain rpa49, active compounds read low 0.979 | locus YNL250W, strain rad50, active compounds read low 1.04 | locus YNL271C, strain bni1, active compounds read low 1.03 | locus YNL298W, strain CLA4, active compounds read low 1.03 | locus YNL307C, strain MCK1, active compounds read low 1.04 | locus YNL322C, strain KRE1 (second series), active compounds read low 0.977 | locus YNR049C, strain mso1, active compounds read low 0.974 | locus YNR052C, strain pop2, active compounds read low 1.03 | locus YOL006C, strain TOP1, active compounds read low 1.07 | locus YOL012C, strain htz1 1.13 | locus YOL147C, strain pex11, active compounds read low 1.04 | locus YOR001W, strain rrp6, active compounds read low 1.01 | locus YOR061W, strain CKA2, active compounds read low 1.02 | locus YOR069W, strain VPS5, active compounds read low 1.01 | locus YOR070C, strain gyp1, active compounds read low 1.01 | locus YOR080W, strain dia2, active compounds read low 0.966 | locus YOR083W, strain WHI5, active compounds read low 1 | locus YOR106W, strain vam3, active compounds read low 0.986 | locus YOR136W, strain idh2, active compounds read low 1.04 | locus YOR144C, strain elg1, active compounds read low 1.03 | locus YOR184W, strain ser1, active compounds read low 1.05 | locus YOR265W, strain rbl2, active compounds read low 0.993 | locus YOR270C, strain vph1, active compounds read low 1.02 | locus YOR290C, strain snf2, active compounds read low 0.966 | locus YOR316C, strain cot1, active compounds read low 1.03 | locus YPL051W, strain arl3, active compounds read low 0.986 | locus YPL078C, strain atp4, active compounds read low 0.982 | locus YPL106C, strain sse1, active compounds read low 1 | locus YPL240C, strain hsp82, active compounds read low 0.998 | locus YPL241C, strain CIN2, active compounds read low 1.01 | locus YPR119W, strain clb2, active compounds read low 1.02 | locus YPR141C, strain kar3, active compounds read low 1.01 | locus YPR163C, strain tif3, active compounds read low 1.04 | locus YPR167C, strain met16, active compounds read low 1.03 | strain wtn01, active compounds read low 1.02
